Reference: PubChem BioAssay (EPA / NIEHS)
Inconclusive results are not listed. Active and inactive are the calls of the source. Rule for the calls, unless noted: active = hit-call score of the fitted dose curve at least 0.9, where 1 is the maximum; inactive = score below 0.9.

How the values were obtained:
[1] = molecular target: human Retinoid X Receptor beta (RXRb), RXRB (gene 6257) (UniProt P28702); assay: ATG_RXRb_TRANS: Attagene TRANS-FACTORIAL HepG2 Assay for human Retinoid X Receptor beta (RXRb) (AID 2283013; active = hit-call score of the fitted dose curve at least 0.9, where 1 is the maximum)
Sequence of human Retinoid X Receptor beta (RXRb), RXRB (gene 6257) (P28702 whole entry, looked up): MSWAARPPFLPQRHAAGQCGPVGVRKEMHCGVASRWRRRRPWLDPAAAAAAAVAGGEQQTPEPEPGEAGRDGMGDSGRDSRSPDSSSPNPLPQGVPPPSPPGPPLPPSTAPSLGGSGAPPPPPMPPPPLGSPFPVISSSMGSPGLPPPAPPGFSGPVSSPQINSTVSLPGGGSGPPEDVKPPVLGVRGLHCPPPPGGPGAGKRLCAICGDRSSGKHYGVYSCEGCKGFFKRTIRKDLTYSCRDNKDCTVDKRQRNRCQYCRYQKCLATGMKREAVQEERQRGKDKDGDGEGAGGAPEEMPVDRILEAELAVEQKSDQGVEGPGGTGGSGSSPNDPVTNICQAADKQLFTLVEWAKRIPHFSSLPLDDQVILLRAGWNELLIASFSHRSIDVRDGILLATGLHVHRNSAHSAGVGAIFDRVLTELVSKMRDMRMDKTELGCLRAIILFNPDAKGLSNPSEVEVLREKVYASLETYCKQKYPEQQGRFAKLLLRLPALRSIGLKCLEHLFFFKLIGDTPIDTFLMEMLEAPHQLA
How it was run: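 Multiplexed TRANS reporter assay in HepG2; 24 h dosing; reporter mRNA by RT-PCR/CE fluorescence; gain-of-signal relative to DMSO.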

[2] = read-out: E-selectin (Homo sapiens) (UniProt P16581); assay: BSK_3C_Eselectin: BioMAP Diversity Plus: 3C Assay for Eselectin Biomarker Activity (AID 2283015); conditions: primary human endothelial cells (HUVEC); actives raise or lower the signal
How it was run: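 E-selectin ELISA readout, fitted bidirectionally relative to DMSO, taken 24 h post-dosing in HUVEC cultures of the 3C system. Overt cytotoxicity tracked with sulforhodamine B staining of parallel wells.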

[3] = read-out: Interleukin-1 alpha (IL1a), IL1A (gene 3552); assay: BSK_BE3C_IL1a: BioMAP Diversity Plus: BE3C Assay for Interleukin-1 alpha (IL1a) Biomarker Activity (AID 2283016); conditions: primary human bronchial epithelial cells; actives raise or lower the signal
How it was run: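 Cultures of primary human bronchial epithelial cells receive test chemical. After 24 h, IL-1a is quantified by ELISA, while parallel wells are fixed in TCA and SRB-stained for total protein. Changes in either direction are fitted relative to DMSO.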

[4] = read-out: Monocyte Chemoattractant Protein-1 (MCP1), CCL2 (gene 6347); assay: BSK_3C_MCP1: BioMAP Diversity Plus: 3C Assay for Monocyte Chemoattractant Protein-1 (MCP1) Biomarker Activity (AID 2283017); conditions: primary human endothelial cells (HUVEC); actives raise or lower the signal
How it was run: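 MCP-1 was measured by ELISA 24 h after dosing in primary HUVEC 3C cultures and fitted in both directions relative to DMSO; cytotoxicity was checked by SRB total-protein staining in parallel wells.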

[5] = read-out: Human Leukocyte Antigen - DR isotype (HLADR), HLA-DRA (gene 3122); assay: BSK_3C_HLADR: BioMAP Diversity Plus: 3C Assay for Human Leukocyte Antigen - DR isotype (HLADR) Biomarker Activity (AID 2283019); conditions: primary human endothelial cells (HUVEC); actives raise or lower the signal
How it was run: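 Bidirectional fitting against DMSO was applied to the HLA-DR ELISA signal from human umbilical vein endothelial cells, 24 h post-dose. Cytotoxicity came from parallel SRB total-protein staining; 3C proliferation was counted by SRB at 48 h.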

[6] = read-out: Monokine induced gamma interferon (MIG), CXCL9 (gene 4283); assay: BSK_3C_MIG: BioMAP Diversity Plus: 3C Assay for Monokine induced gamma interferon (MIG) Biomarker Activity (AID 2283021); conditions: primary human endothelial cells (HUVEC); actives raise or lower the signal;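 for AC50: MIG protein level measured by immunoassay in the treated endothelial cultures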
How it was run: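 After 24 h of treatment, human umbilical vein endothelial cultures (3C system) had their MIG biomarker level determined by ELISA, with DMSO serving as negative control.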

[7] = BSK_3C_SRB: Viability Assessment in the BioMAP Diversity Plus: 3C Assay (AID 2283023); conditions: primary human endothelial cells (HUVEC);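 note: fitted both ways against DMSO so a hit may be signal rise or drop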
How it was run: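 Cytotoxicity readout in parallel HUVEC 3C cultures: after 24 h compound exposure, cells fixed with 10% TCA, stained with 0.1% SRB and read at 560 nm. Gain or loss relative to DMSO fitted.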

[8] = read-out: Matrix Metallopeptidase 1 (MMP1), MMP1 (gene 4312); assay: BSK_BE3C_MMP1: BioMAP Diversity Plus: BE3C Assay for Matrix Metallopeptidase 1 (MMP1) Biomarker Activity (AID 2283024); conditions: primary human bronchial epithelial cells; actives raise or lower the signal
How it was run: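 Dose cells, wait 24 h, run MMP1 ELISA; cells are human bronchial epithelial primaries. Both increases and decreases relative to DMSO counted.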

[9] = BSK_3C_Vis: BioMAP Diversity Plus: 3C Assay for Morphology Visualization (AID 2283025); conditions: primary human endothelial cells (HUVEC);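 note: fitted both ways so gain or loss versus DMSO counts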;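 for AC50: light microscopy image of cell morphology used as background control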
How it was run: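 Endothelial cells from human umbilical vein were treated with test chemicals for 24 h and inspected by light microscopy for changes in cell conformation.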

[10] = read-out: Pselectin, SELP (gene 6403); assay: BSK_4H_Pselectin: BioMAP Diversity Plus: 4H Assay for Pselectin Biomarker Activity (AID 2283026); conditions: primary human endothelial cells (HUVEC); actives raise or lower the signal
How it was run: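 Human vascular endothelium from umbilical vein; P-selectin measured by ELISA at 24 h post-dose, with cytotoxicity checked by sulforhodamine B total-protein staining in parallel cultures (0.1% SRB after 10% TCA fixation, read at 560 nm).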

[11] = BSK_4H_SRB: Viability Assessment in the BioMAP Diversity Plus: 4H Assay (AID 2283027); conditions: primary human endothelial cells (HUVEC);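 note: cells exposed to compound for 24 h before staining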;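 for AC50: curves fitted both ways versus DMSO so AC50 may be loss or gain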
How it was run: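 Human umbilical vein endothelial cells were dosed with chemical and, after 24 h, fixed with 10% TCA, stained with 0.1% sulforhodamine B, and read at 560 nm to give total protein as a cytotoxicity measure. Bidirectional fitting relative to DMSO control.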

[12] = BSK_BE3C_SRB: Viability Assessment in the BioMAP Diversity Plus: BE3C Assay (AID 2283028); conditions: primary human bronchial epithelial cells;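 for AC50: fitted both ways so AC50 may mark signal gain or loss versus DMSO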
How it was run: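 Cytotoxicity read-out: SRB (0.1%) staining of TCA-fixed (10%) human lung bronchial epithelial cells, absorbance 560 nm, 24 h post-dosing. Curves fitted both directions relative to DMSO.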

[13] = read-out: Thrombomodulin, THBD (gene 7056); assay: BSK_3C_Thrombomodulin: BioMAP Diversity Plus: 3C Assay for Thrombomodulin Biomarker Activity (AID 2283029); conditions: primary human endothelial cells (HUVEC); actives raise or lower the signal
How it was run: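 Thrombomodulin ELISA, human primary HUVEC, 24 h post-dose; data fitted in both directions relative to DMSO.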

[14] = read-out: Urokinase-type plasminogen activator receptor (uPAR), PLAUR (gene 5329); assay: BSK_4H_uPAR: BioMAP Diversity Plus: 4H Assay for Urokinase-type plasminogen activator receptor (uPAR) Biomarker Activity (AID 2283030); conditions: primary human endothelial cells (HUVEC); actives raise or lower the signal
How it was run: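 uPAR level read by ELISA on HUVEC cultures (BioMAP 4H) 24 h post-dosing, analyzed for gain or loss relative to DMSO. Parallel SRB staining assessed overt cytotoxicity.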

[15] = molecular target: Retinoic acid receptor RXR-alpha (Homo sapiens) (UniProt P19793); assay: ATG_RXRa_TRANS: Attagene TRANS-FACTORIAL HepG2 Assay for human Retinoid X Receptor alpha (RXRa) (AID 2283012; active = hit-call score of the fitted dose curve at least 0.9, where 1 is the maximum)
Sequence of Retinoic acid receptor RXR-alpha (Homo sapiens) (P19793 whole entry, looked up, the tested form may be a part): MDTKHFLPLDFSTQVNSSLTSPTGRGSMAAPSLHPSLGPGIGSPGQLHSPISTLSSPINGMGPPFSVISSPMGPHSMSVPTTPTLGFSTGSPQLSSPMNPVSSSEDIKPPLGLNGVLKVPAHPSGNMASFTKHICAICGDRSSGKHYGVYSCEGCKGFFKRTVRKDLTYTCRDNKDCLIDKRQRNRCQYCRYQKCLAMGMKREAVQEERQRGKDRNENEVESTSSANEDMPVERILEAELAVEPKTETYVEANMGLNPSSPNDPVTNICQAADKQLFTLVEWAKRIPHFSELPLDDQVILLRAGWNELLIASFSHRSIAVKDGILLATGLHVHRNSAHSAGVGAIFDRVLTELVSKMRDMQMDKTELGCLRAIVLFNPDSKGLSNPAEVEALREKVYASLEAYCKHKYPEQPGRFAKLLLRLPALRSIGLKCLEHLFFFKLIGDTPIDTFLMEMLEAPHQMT
How it was run: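 Cells (HepG2) carried transiently transfected GAL4-responsive reporter units. Following a 24 h chemical incubation, reporter mRNA induction was read via RT-PCR fragment analysis; DMSO served as negative control and baseline.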

[16] = read-out: Interleukin-8 (IL8), CXCL8 (gene 3576); assay: BSK_3C_IL8: BioMAP Diversity Plus: 3C Assay for Interleukin-8 (IL8) Biomarker Activity (AID 2283020); conditions: primary human endothelial cells (HUVEC); actives raise or lower the signal
How it was run: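 Human vascular endothelial cells (umbilical vein) in the 3C system; IL-8 level detected by ELISA at 24 h post-dose, with DMSO as baseline.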

[17] = molecular target: human Vitamin D Receptor (VDR), VDR (gene 7421) (UniProt P11473); assay: ATG_VDR_TRANS: Attagene TRANS-FACTORIAL HepG2 Assay for human Vitamin D Receptor (VDR) (AID 2283022; active = hit-call score of the fitted dose curve at least 0.9, where 1 is the maximum)
Sequence of human Vitamin D Receptor (VDR), VDR (gene 7421) (P11473 whole entry, looked up, the tested form may be a part): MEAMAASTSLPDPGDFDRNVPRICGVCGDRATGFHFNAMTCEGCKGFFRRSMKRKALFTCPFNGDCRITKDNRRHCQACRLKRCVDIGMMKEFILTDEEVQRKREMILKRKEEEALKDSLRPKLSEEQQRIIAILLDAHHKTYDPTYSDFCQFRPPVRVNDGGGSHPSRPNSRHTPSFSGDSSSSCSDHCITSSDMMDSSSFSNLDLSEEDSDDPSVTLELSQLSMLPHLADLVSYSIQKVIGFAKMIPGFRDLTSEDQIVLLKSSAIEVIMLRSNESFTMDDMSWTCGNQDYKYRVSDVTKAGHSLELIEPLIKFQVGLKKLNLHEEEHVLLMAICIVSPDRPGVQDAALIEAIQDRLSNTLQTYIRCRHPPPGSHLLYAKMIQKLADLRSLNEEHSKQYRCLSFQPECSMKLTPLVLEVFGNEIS
How it was run: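 Transactivation by an exogenous VDR-Gal4 chimera in transiently transfected HepG2 cells was measured as reporter transcript level 24 hours after chemical treatment. RT-PCR products were analysed by capillary electrophoresis and fitted in the positive direction relative to DMSO.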

[18] = molecular target: human Thyroid Receptor alpha (THRa1), THRA (gene 7067) (UniProt P10827); assay: ATG_THRa1_TRANS: Attagene TRANS-FACTORIAL HepG2 Assay for human Thyroid Receptor alpha (THRa1) (AID 2283014; active = hit-call score of the fitted dose curve at least 0.9, where 1 is the maximum)
Sequence of human Thyroid Receptor alpha (THRa1), THRA (gene 7067) (P10827 whole entry, looked up, the tested form may be a part): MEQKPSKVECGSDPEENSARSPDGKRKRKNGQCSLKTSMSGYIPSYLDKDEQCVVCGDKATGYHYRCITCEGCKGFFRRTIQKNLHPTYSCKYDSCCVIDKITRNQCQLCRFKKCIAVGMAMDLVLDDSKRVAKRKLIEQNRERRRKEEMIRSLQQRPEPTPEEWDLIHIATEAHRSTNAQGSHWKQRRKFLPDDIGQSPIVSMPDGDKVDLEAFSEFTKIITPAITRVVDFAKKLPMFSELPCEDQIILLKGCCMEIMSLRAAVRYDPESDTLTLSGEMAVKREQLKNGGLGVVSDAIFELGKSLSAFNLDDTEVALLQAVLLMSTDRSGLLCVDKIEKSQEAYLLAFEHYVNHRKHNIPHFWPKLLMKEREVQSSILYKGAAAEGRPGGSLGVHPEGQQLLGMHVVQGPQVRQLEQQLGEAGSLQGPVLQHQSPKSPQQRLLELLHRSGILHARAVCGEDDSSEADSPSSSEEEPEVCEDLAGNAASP
How it was run: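 Transcripts from GAL4-UAS-driven reporters, measured after 24 h compound exposure by RT-PCR plus capillary electrophoresis of 6-FAM-labeled fragments, were fitted for gain of signal relative to DMSO. Cells: transiently transfected HepG2 expressing NR-Gal4 chimeras.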

[19] = read-out: Monocyte Chemoattractant Protein-1 (MCP1), CCL2 (gene 6347); assay: BSK_4H_MCP1: BioMAP Diversity Plus: 4H Assay for Monocyte Chemoattractant Protein-1 (MCP1) Biomarker Activity (AID 2283018); conditions: primary human endothelial cells (HUVEC); actives raise or lower the signal
How it was run: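 Readout: MCP-1 ELISA on compound-treated HUVEC, sampled 24 h post-dosing. Baseline and negative control DMSO; bidirectional fit. Overt toxicity checked alongside by sulforhodamine B protein staining at time of biomarker measurement.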

Measured: AC50

Sequence of E-selectin (Homo sapiens) (P16581 whole entry, looked up): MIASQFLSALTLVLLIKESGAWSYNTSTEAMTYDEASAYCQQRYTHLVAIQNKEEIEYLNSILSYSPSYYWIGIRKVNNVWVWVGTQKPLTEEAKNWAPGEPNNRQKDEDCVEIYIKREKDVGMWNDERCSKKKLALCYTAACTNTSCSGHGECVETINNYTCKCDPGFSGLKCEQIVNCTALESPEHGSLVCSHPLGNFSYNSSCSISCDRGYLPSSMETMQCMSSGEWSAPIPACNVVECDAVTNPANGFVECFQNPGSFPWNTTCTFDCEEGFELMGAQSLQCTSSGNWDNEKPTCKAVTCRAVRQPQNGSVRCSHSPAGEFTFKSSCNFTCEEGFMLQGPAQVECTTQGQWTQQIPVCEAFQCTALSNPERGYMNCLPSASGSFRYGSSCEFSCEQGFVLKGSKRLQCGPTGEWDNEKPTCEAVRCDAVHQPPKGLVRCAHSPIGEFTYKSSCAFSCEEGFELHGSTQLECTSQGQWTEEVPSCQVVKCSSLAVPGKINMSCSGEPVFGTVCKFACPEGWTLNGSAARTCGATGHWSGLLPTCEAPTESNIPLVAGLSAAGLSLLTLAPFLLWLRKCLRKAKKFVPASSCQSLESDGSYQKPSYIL

Cc1c2ccccc2c(C)c2c1ccc1ccccc12
inactive: [2] | [3] | [6] | [12] | [13]
active: [1] 15 µM | [4] 5.5 µM | [5] 14.3 µM | [7] 13.4 µM | [8] 20 µM | [9] 13.7 µM | [10] 14.7 µM | [11] 18.8 µM | [14] 14 µM

CC[C@H](NC(=O)c1cc(F)ccc1NS(=O)(=O)c1cccc2cccnc12)c1ccccc1
not listed: [1] | [4] | [18] | [19]
inactive: all other assays above

CCCCOC(=O)CC(CC(=O)OCCCC)(OC(C)=O)C(=O)OCCCC
not listed: [1]
inactive: all other assays above

O=c1ccc2ccccc2o1
not listed: [1] | [4] | [15] | [17] | [18]
inactive: all other assays above

Cc1occc1C(=O)Nc1ccc(C(=O)N2CCC(F)(F)/C(=C\C(=O)N3CCC(N4CCCCC4)CC3)c3ccccc32)cc1
active: [1] 55.2 µM | [18] 53.8 µM | [7] 11.5 µM
not listed: [4] | [15] | [16]
inactive: all other assays above

CCOC(=O)O[C@H](C)OC(=O)c1ccc2c(c1)cc(C(=O)NC1CCN(C(C)C)CC1)n2Cc1cc(-c2ccc(Cl)s2)on1
active: [2] 7.05 µM | [3] 11 µM | [4] 6.56 µM | [19] 5.27 µM | [5] 7.08 µM | [6] 8.78 µM | [7] 5.03 µM | [8] 13.2 µM | [9] 5.3 µM | [10] 6.95 µM | [11] 5.07 µM | [12] 6.07 µM | [14] 7.66 µM
inactive: [13]

CC1=CC(=O)/C(=C(/C)O)C(=O)O1
not listed: [15] | [16]
inactive: all other assays above
